Test results taken from PubChem BioAssay AID624296 (National Center for Advancing Translational Sciences (NCATS), 2012).
Among all 350,000 compounds or so, about 9,900 (2.8%) were called active. A call without a number means that no potency is given here. Not shown: some 15% with an inconclusive outcome. Calls come from the whole dose curve; as a rule, active = well fitted activation curve with a large enough effect; inconclusive = small, poorly fitted or top-dose-only effect; inactive = no such curve, though single readings can be large or run the other way. Only a selection was taken, and actives are over-represented in it overall.
Potency is the fitted concentration of half-maximal effect.

Experiment: A quantitative high throughput screen for small molecules that induce DNA re-replication in MCF 10a normal breast cells. Note: nearly all actives have a fitted effect of over 50% in size.
Conditions: MCF 10A DNA re-replication, Hoechst nuclear intensity, 48 h; series mostly up to 46.1 µM
In the case of `O=C(NN=Cc1ccc(N2CCOCC2)cc1)c1cc2ccccc2cc1O`, the Potency is reported as “inactive”.
In the case of `NC(=O)c1c(NC(=O)c2ccccc2)sc2c1CCCC2`, the Potency is reported as 18.4 µM (active).
With `O=C(COC(=O)c1ccncc1)Nc1ccc2c(c1)OCO2` the Potency was “inactive”.
In the case of `COc1ccc(OCCCC(=O)Nc2cccc(S(=O)(=O)N3CCCCCC3)c2)cc1`, the Potency is reported as “inactive”.
With `CC(C)OC(=O)CN1C(=O)C(=O)c2ccccc21` the Potency was 23.1 µM (active).
With `O=C(CSc1cccc[n+]1[O-])c1ccc(Cl)cc1` the Potency was “inactive”.
In the case of `COc1cc2c(-c3ccc4c(c3)OCO4)c(-c3ccsc3)oc(=O)c2cc1OC`, the Potency is reported as “inactive”.
With `CC1CC(C)CN(CC(=O)N2c3ccccc3CCc3ccccc32)C1` (centres undefined) the Potency was “inactive”.
For `CCC(=O)Nc1ccc2nn(-c3ccc(F)cc3)nc2c1`, the Potency was “inactive”.
With `COc1ccccc1C(=O)N1CC2(C)CC1CC(C)(C)C2` (centres undefined) the Potency was “inactive”.
With `Cn1c(C(=O)NCCc2ccsc2)cc2c(=O)n(C)c3ccccc3c21` the Potency was “inactive”.
With `CC1CCCCN1CC(=O)NCc1ccc2c(c1)OCO2` (centres undefined) the Potency was “inactive”.
For `Cc1ccc(N/C=C/C(=O)c2ccccc2)cc1C`, the Potency was “inactive”.
In the case of `O=c1oc2ccccc2c(=O)c2ccccc12`, the Potency is reported as “inactive”.
In the case of `CN(C)c1ccc(-n2cccc2/C=C2/SC(=Nc3ccc(F)cc3)NC2=O)cc1`, the Potency is reported as “inactive”.
With `O=C(Nc1ccccc1-c1ccccc1)c1ccccc1[N+](=O)[O-]` the Potency was “inactive”.
In the case of `c1ccc(-n2nnnc2-c2cccnc2)cc1`, the Potency is reported as “inactive”.
With `COc1ccc2c(c1OC)C(=O)OC2Nc1nc(-c2ccccc2)cs1` (centres undefined) the Potency was 4.61 µM (active).
With `COC(=O)c1ccc(COc2ccc(/C=C/C(=O)c3ccc(OC)c(CSCC(=O)O)c3)cc2OC)cc1` the Potency was 2.91 µM (active).
For `Cc1cccc(C(=O)NCC(=O)OCC(=O)N2CC3(C)CC2CC(C)(C)C3)c1` (centres undefined), the Potency was “inactive”.
With `O=C(CP(=O)(c1ccccc1)c1ccccc1)N1CCOCC1` the Potency was “inactive”.
For `CCn1nc(NC(=O)c2ccco2)c2cc3ccc(C)cc3nc21`, the Potency was 8.91 µM (active).
With `COc1cc(OC)cc(C(=O)N[C@H](C(=O)NNC(=O)c2ccc(Br)cc2)C(C)C)c1` the Potency was “inactive”.
In the case of `O=S(=O)(c1cccs1)N1CCN(CCOc2ccccc2)CC1`, the Potency is reported as “inactive”.
With `COc1ccc(C(C(O)C(=O)c2c[nH]c3ccccc23)N2CCN(c3ccccc3)CC2)cc1` (centres undefined) the Potency was “inactive”.
With `S=c1[nH]nc(-c2ccc(Cl)cc2)n1CC1CCCO1` (centres undefined) the Potency was “inactive”.
For `CCOc1ccc(-c2cc(C(=O)N/N=C/c3ccc(O)cc3)c3ccccc3n2)cc1`, the Potency was 2.06 µM (active).
For `O=C(CSc1ncnc2sccc12)N1CCN(C(=O)c2cccs2)CC1`, the Potency was “inactive”.
For `COc1ccc(C(=O)CSc2nc(C)cc(C)n2)cc1[N+](=O)[O-]`, the Potency was “inactive”.
With `CCNc1nc(NCC)nc(N/N=C/c2ccc(O)c(OC)c2)n1` the Potency was “inactive”.
With `CCOc1cc(C2C(C(=O)OC)=CN(C3CCCC3)C=C2C(=O)OC)cc(Br)c1O` the Potency was “inactive”.
For `O=C(/C=C/c1cccc(C(F)(F)F)c1)N1CCN(c2ccccn2)CC1`, the Potency was 9.2 µM (active).
With `CCN(/N=C/c1ccc(N(C)C)cc1)c1nc2ccccc2[nH]1` the Potency was 5.8 µM (active).
For `COc1ccc(S(=O)(=O)N(C)C[C@H]2Oc3ccc(NS(=O)(=O)c4cccs4)cc3CC(=O)N([C@H](C)CO)C[C@H]2C)cc1`, the Potency was “inactive”.
For `O=C(Nc1cccc(-c2nc3ccccc3[nH]2)c1)c1ccc(C(=O)Nc2cccc(-c3nc4ccccc4[nH]3)c2)cc1`, the Potency was “inactive”.
In the case of `O=C(NCCc1ccccc1)C1CCN(S(=O)(=O)c2ccc(Br)s2)CC1`, the Potency is reported as “inactive”.
For `CN(c1ccccc1)S(=O)(=O)c1ccc(Cl)c(C(=O)OCC(=O)NCc2ccco2)c1`, the Potency was “inactive”.
For `CCn1c(=O)cc(SCC(=O)NCCC2=CCCCC2)c2ccccc21`, the Potency was “inactive”.
With `Cc1cc(C)c2nc(N3CCCC3)c(C#N)cc2c1` the Potency was “inactive”.
With `Cc1ccc(C)c(S(=O)(=O)N(C)c2ccc(OC(=O)C3CCN(C(=O)c4ccc(F)cc4)CC3)cc2)c1` the Potency was “inactive”.
For `CCOC(=O)C1=C(CC)Nc2ccccc2N=C1N`, the Potency was “inactive”.
With `COc1ccc(-c2cc(C(=O)n3cnc4ccccc43)c3ccccc3n2)cc1` the Potency was “inactive”.
For `CN(CCc1ccccc1)C(=O)c1cccc(NC(=O)Cc2ccc([N+](=O)[O-])cc2)c1`, the Potency was “inactive”.
For `CC[C@]1(O)CC2CN(CCc3c([nH]c4ccccc34)[C@@](C(=O)OC)(c3cc4c(cc3OC)N(C=O)[C@H]3[C@@](O)(C(=O)OC)[C@H](OC(C)=O)[C@]5(CC)C=CCN6CC[C@]43[C@@H]65)C2)C1` (some centres undefined), the Potency was 0.651 µM (active).
With `Cc1cccc(N=C2NC(=O)/C(=C/c3cn(C)c4ccccc34)S2)c1` the Potency was 10.3 µM (active).
In the case of `COc1ccc(C2=NN(C(=O)CCC(=O)O)C(c3cccs3)C2)cc1OC` (centres undefined), the Potency is reported as “inactive”.
For `Cc1ccccc1C(=O)Nc1ccc(N2CCCCCC2)cc1`, the Potency was 18.4 µM (active).
For `COc1ccccc1C(=O)Nc1ccc(OCC(=O)N2CCCCC2)cc1`, the Potency was “inactive”.
For `CC1CC(=O)Nc2ccccc2N1C(=O)COc1ccc2cc(Br)ccc2c1` (centres undefined), the Potency was “inactive”.
In the case of `C/C(=N\NC(=O)c1cccnc1)c1ccc(-c2ccccc2)cc1`, the Potency is reported as “inactive”.
In the case of `Cc1cc(/C=N/NC(=O)c2cccnc2)c(C)n1CC(C)C`, the Potency is reported as “inactive”.
In the case of `Cc1csc2nc(COC(=O)c3cccc(N(C)C)c3)cc(=O)n12`, the Potency is reported as “inactive”.
With `OCC(CO)(CO)NCc1ccc(-c2ccccc2)cc1` the Potency was “inactive”.
For `O=C1CSc2ccc(C(=O)NCc3ccccn3)cc2N1`, the Potency was “inactive”.
With `CC(C)OC(=O)CN1C(=O)c2ccccc2C1=O` the Potency was “inactive”.
For `COc1cccc(CC(=NO)c2cccc(OC)c2)c1`, the Potency was “inactive”.
For `Cc1cc(C)nc(N/N=C/c2ccc([N+](=O)[O-])o2)n1`, the Potency was “inactive”.
With `CCCN1C2CCCC1CC(NC(=O)NC13CC4CC(CC(C4)C1)C3)C2` (centres undefined) the Potency was “inactive”.
For `COc1ccccc1NC(=O)C1CCCN1S(=O)(=O)c1ccc(Cl)cc1` (centres undefined), the Potency was 18.4 µM (active).
In the case of `S=C(Nc1ccccc1)Nc1ccc2ccccc2c1`, the Potency is reported as “inactive”.
In the case of `Cc1ccc(CCNC(=O)c2ccc3nc4ccccc4c(=O)n3c2)cc1`, the Potency is reported as “inactive”.
With `CSCCC(NC(=O)COc1ccccc1)C(=O)OCc1ccc(Cl)cc1` (centres undefined) the Potency was “inactive”.
With `COc1ccc(NC(=O)c2cccc(NC(=O)c3ccco3)c2)c(OC)c1` the Potency was “inactive”.
With `CN(CC(=O)Nc1ccc(C(N)=O)cc1)S(=O)(=O)c1ccc2c(c1)OCCO2` the Potency was “inactive”.
